Data from PubChem BioAssay (NCATS).
Results filed as inconclusive are left out. Entries that show only a call come without a potency. Unmarked numbers belong to inactive results. Activity calls are given as the source filed them. The call rests on the fitted dose curve; in most records, active means well fitted curve in the direction sought with a large enough effect; inconclusive means small, poorly fitted or top-dose-only effect, or another doubt; inactive means no such curve, though single readings can be large; an effect the other way counts as inactive or inconclusive.

Assays:
[1] = tested on: MKL-1; experiment: qHTS assay to identify novel small-molecules to repurpose for Merkel cell carcinoma treatment (AID 1296009); settings: MCC and control cell lines, CellTiter-Glo viability, 72 h; series mostly up to 46 µM; further: nearly all actives have a fitted effect of over 60% in size; further: potency means the concentration at half of the fitted maximal effect
How it was run: (§1)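 72 hr, 37 degree celsius; NPC 8-pt / MIPE 11-pt dose response; compound pinned in DMSO; CellTiter-Glo, 10 min RT, luminescence; normalized to no-cell and DMSO controls.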

[2] = tested on: MKL-2; experiment: as above; settings: MCC and control cell lines, CellTiter-Glo viability, 72 h; series mostly up to 46 µM
How it was run: as §1

[3] = tested on: UISO; experiment: as above; settings: MCC and control cell lines, CellTiter-Glo viability, 72 h; series mostly up to 46 µM
How it was run: as §1

[4] = tested on: WaGa; experiment: as above; settings: MCC and control cell lines, CellTiter-Glo viability, 72 h; series mostly up to 46 µM
How it was run: as §1

[5] = tested on: NIH3T3; experiment: as above; settings: MCC and control cell lines, CellTiter-Glo viability, 72 h; at 44.8 µM (top of the series) unless noted
How it was run: as §1

[6] = tested on: C33A; experiment: Primary qHTS to identify gynecologic anti-cancer compounds using libraries of approved drugs and bioactive compounds (AID 1345084); settings: Gynecologic cancer cell panel viability, ATPlite luminescence, 48 h; series mostly up to 57.5 µM; further: nearly all actives have a fitted effect of over 55% in size
How it was run: (§2)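 Five-point cytotoxicity, 48 h drug exposure at 37 C, 5% CO2, on cells seeded 16 h beforehand. ATP content read by ATPlite luminescence.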

[7] = tested on: CASKI; experiment: as above; settings: Gynecologic cancer cell panel viability, ATPlite luminescence, 48 h; series mostly up to 57.5 µM
How it was run: as §2

[8] = tested on: Es-2; experiment: as above; settings: Gynecologic cancer cell panel viability, ATPlite luminescence, 48 h; series mostly up to 57.5 µM
How it was run: as §2

[9] = tested on: HeLa; experiment: as above; settings: Gynecologic cancer cell panel viability, ATPlite luminescence, 48 h; series mostly up to 57.5 µM
How it was run: as §2

[10] = tested on: Hek293T; experiment: as above; settings: Gynecologic cancer cell panel viability, ATPlite luminescence, 48 h, control line for the selectivity index; series mostly up to 57.5 µM
How it was run: as §2

[11] = tested on: JEG-3; experiment: as above; settings: Gynecologic cancer cell panel viability, ATPlite luminescence, 48 h; series mostly up to 57.5 µM
How it was run: as §2

[12] = tested on: OV90; experiment: as above; settings: Gynecologic cancer cell panel viability, ATPlite luminescence, 48 h; series mostly up to 57.5 µM
How it was run: as §2

[13] = tested on: PA-1; experiment: as above; settings: Gynecologic cancer cell panel viability, ATPlite luminescence, 48 h; series mostly up to 57.5 µM
How it was run: as §2

[14] = tested on: Tov-21-G; experiment: as above; settings: Gynecologic cancer cell panel viability, ATPlite luminescence, 48 h; series mostly up to 57.5 µM
How it was run: as §2

[15] = tested on: Tov112D; experiment: as above; settings: Gynecologic cancer cell panel viability, ATPlite luminescence, 48 h; series mostly up to 57.5 µM
How it was run: as §2

For `OCC(O)C(O)C(O)CO` (stereo unspecified), the Potency [1] was “inactive”, the Potency [2] was “inactive” and the Potency [3] was “inactive”. For the same molecule, the Potency [4] was “inactive”.
With `CC(C)(O)Cn1c(NC(=O)c2ccc(-c3cn[nH]c3)s2)nc2cc(CN3CCOCC3)ccc21` the Potency [1] was 1180 nM (active), the Potency [2] was 14800 nM (active) and the Potency [3] was 1870 nM (active).
With `O=C(C=Cc1ccc(CN(CCO)CCc2c[nH]c3ccccc23)cc1)NO` the Potency [1] was 418 nM (active), the Potency [2] was 105 nM (active) and the Potency [3] was 1180 nM (active). The Potency [4] was 105 nM (active).
`CCN1CCN(C(=O)N[C@H](C(=O)N[C@@H]2C(=O)N3C(C(=O)O)=C(CSc4nnnn4C)CS[C@@H]23)c2ccc(O)cc2)C(=O)C1=O` gave an activity change, negative = cytotoxicity [1] of 8.33% [at 9.22 µM], an activity change, negative = cytotoxicity [2] of -17.3% [at 9.22 µM] and an activity change, negative = cytotoxicity [3] of -1.23% [at 9.22 µM]. It also gave an activity change, negative = cytotoxicity [4] of -1.78% [at 9.22 µM].
`C[C@H](O)[C@@H]1C(=O)N2C(C(=O)O)=C(S[C@@H]3CN[C@H](CNS(N)(=O)=O)C3)[C@@H](C)[C@@H]12` was tested, and the Potency [1] was “inactive”, the Potency [2] was “inactive” and the outcome [5] was “inactive”. The Potency [3] was “inactive”, the Potency [4] was “inactive” and the Potency [6] was “inactive”. For the same molecule, the Potency [7] was “inactive”, the Potency [8] was “inactive” and the Potency [9] was “inactive”. The Potency [10] was “inactive”, the Potency [11] was “inactive” and the Potency [12] was “inactive”. For the same molecule, the Potency [13] was “inactive”, the Potency [14] was “inactive” and the Potency [15] was “inactive”.
With `O=C1NC(=O)C(=Cc2ccc3nccc(-c4ccncc4)c3c2)S1` the Potency [1] was 1480 nM (active), the Potency [2] was 469 nM (active) and the Potency [3] was 743 nM (active). The Potency [4] was 833 nM (active).
`COc1cc([C@@H]2c3cc4c(cc3[C@@H](O[C@@H]3O[C@@H]5CO[C@@H](c6cccs6)O[C@@H]5[C@H](O)[C@@H]3O)[C@H]3COC(=O)[C@H]23)OCO4)cc(OC)c1O` was tested, and the Potency [1] was 235 nM (active), the Potency [2] was 118 nM (active) and the Potency [3] was 1870 nM (active).
For `N#CC(=C(O)c1ccc(Cl)cc1Cl)c1nc2cc(Cl)ccc2c(=O)[nH]1`, the Potency [1] was “inactive”, the Potency [2] was “inactive” and the Potency [3] was “inactive”. For the same molecule, the Potency [4] was “inactive”.
With `CC(=O)O[C@H]1C[C@@H]2CC[C@H]3[C@H]4C[C@H]([N+]5(C)CCCCC5)[C@@H](OC(C)=O)[C@@]4(C)CC[C@@H]3[C@@]2(C)C[C@H]1[N+]1(C)CCCCC1` the Potency [1] was “inactive”, the Potency [2] was “inactive” and the Potency [3] was “inactive”. For the same molecule, the Potency [4] was “inactive”.
With `COc1ccc(Nc2nccc(NCCO)n2)cc1` the Potency [1] was “inactive”, the Potency [2] was “inactive” and the Potency [3] was “inactive”. The Potency [4] was “inactive”.
For `C[C@H]1O[C@H](O[C@H]2[C@H](O)[C@@H](O)[C@@H](O[C@H]3[C@H](O)[C@@H](O)C(O)O[C@H]3CO)O[C@H]2CO)[C@H](O)[C@@H](O)[C@H]1N[C@H]1C=C(CO)[C@@H](O)[C@H](O)[C@@H]1O` (stereo partly specified), the Potency [1] was “inactive”, the Potency [2] was “inactive” and the Potency [3] was “inactive”. For the same molecule, the Potency [4] was “inactive”.
For `CC(=O)N[C@@H]1[C@H](O[C@@H]2c3ccc(c(Cl)c3)Oc3cc4cc(c3O[C@H]3O[C@H](CO)[C@@H](O)[C@H](O)[C@H]3NC(=O)CCCCCCCC(C)C)Oc3ccc(cc3Cl)C[C@H]3NC(=O)[C@H](N)c5ccc(O)c(c5)Oc5cc(O)cc(c5)[C@H](NC3=O)C(=O)N[C@H]4C(=O)N[C@H]3C(=O)N[C@@H]2C(=O)N[C@@H](C(=O)O)c2cc(O)cc(O[C@H]4O[C@H](CO)[C@@H](O)[C@H](O)[C@H]4O)c2-c2cc3ccc2O)O[C@H](CO)[C@@H](O)[C@@H]1O`, the Potency [1] was “inactive”, the Potency [2] was “inactive” and the Potency [3] was “inactive”. The Potency [4] was “inactive”.
For `C=CC(=O)N1CCc2ccc(-n3c(=O)ccc4cnc5ccc(-c6cnn(C)c6)cc5c43)cc21`, the Potency [1] was 1870 nM (active), the Potency [2] was 1870 nM (active) and the Potency [3] was 6620 nM (active).
`C=C1CCC2[C@](C)(CO)C(O)CC[C@]2(C)C1CC=C1C(=O)OCC1O` (stereo partly specified) was tested, and the Potency [1] was “inactive”, the Potency [2] was “inactive” and the Potency [3] was “inactive”. For the same molecule, the Potency [4] was “inactive”.
In the case of `Cn1cc(C[C@@H](N)C(=O)O)c2ccccc21`, the Potency [1] was “inactive”, the Potency [2] was “inactive” and the Potency [3] was “inactive”. For the same molecule, the Potency [4] was “inactive”.
In the case of `C=CC(=O)Nc1cccc(Nc2nc(NC3CCC(N(C)C)CC3)nc3c2ncn3C(C)C)c1` (stereo unspecified), the Potency [1] was 7.4 nM (active), the Potency [2] was 16.6 nM (active) and the Potency [3] was 418 nM (active).
`CC(=O)N1CCN(c2ccc(OCc3nn(C)c(C)c3-c3cccc4c(CCCOc5cccc6ccccc56)c(C(=O)O)n(Cc5cccnc5)c34)cc2)CC1` was tested, and the Potency [1] was 3320 nM (active), the Potency [2] was 296 nM (active) and the Potency [3] was 1180 nM (active). The Potency [4] was 83.3 nM (active).
`c1cc(CN2CCCNCCNCCCNCC2)ccc1CN1CCCNCCNCCCNCC1` was tested, and the Potency [1] was “inactive”, the Potency [2] was “inactive” and the Potency [3] was “inactive”. The Potency [4] was “inactive”.
With `COC(=O)C=CC(=O)OC` the Potency [1] was “inactive”, the Potency [2] was “inactive” and the Potency [3] was “inactive”.
With `C[C@@H]1CC[C@@]2(OC1)OC1CC3C4CC=C5CC(O)CCC5(C)C4CCC3(C)C1[C@@H]2C` (stereo partly specified) the Potency [1] was “inactive”, the Potency [2] was “inactive” and the Potency [3] was “inactive”. For the same molecule, the Potency [4] was “inactive”.
